# Compounds without any hit were thinned out: in the full panel of roughly 83,000, 20% have a hit.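 The endpoint reported here, percent growth, reads 100 for growth as untreated, 0 for no net growth and -100 for all cells dead.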 Unmarked numbers belong to inactive results. The source made the active and inactive calls. Rule for the calls: active = growth percent below 10; inactive = the rest.
# Tests used:
# Test in all cases: NCI-60 one-dose screen, 48 h (100 = growth as untreated, 0 = no growth, -100 = all killed)
# Details in all cases: 10 µM unless noted
# SK-MEL-2 melanoma = test system: SK-MEL-2 melanoma
# EKVX NSCLC = test system: EKVX NSCLC
# SN12C renal = test system: SN12C renal
# UO-31 renal = test system: UO-31 renal
# TK-10 renal = test system: TK-10 renal
# ACHN renal = test system: ACHN renal
# A498 renal = test system: A498 renal
# MOLT-4 leukemia = test system: MOLT-4 leukemia
# SR leukemia = test system: SR leukemia
# RPMI-8226 leukemia = test system: RPMI-8226 leukemia
# OVCAR-8 ovarian = test system: OVCAR-8 ovarian
# OVCAR-5 ovarian = test system: OVCAR-5 ovarian
# OVCAR-4 ovarian = test system: OVCAR-4 ovarian
# IGROV1 ovarian = test system: IGROV1 ovarian
# OVCAR-3 ovarian = test system: OVCAR-3 ovarian
# HS 578T breast = test system: HS 578T breast
# NCI/ADR-RES ovarian = test system: NCI/ADR-RES ovarian
# CAKI-1 renal = test system: CAKI-1 renal
# SK-OV-3 ovarian = test system: SK-OV-3 ovarian
# CCRF-CEM leukemia = test system: CCRF-CEM leukemia
SMILES,growth (SK-MEL-2 melanoma) [%],growth (EKVX NSCLC) [%],growth (SN12C renal) [%],growth (UO-31 renal) [%],growth (TK-10 renal) [%],growth (ACHN renal),growth (A498 renal) [%],growth (MOLT-4 leukemia) [%],growth (SR leukemia),growth (RPMI-8226 leukemia),growth (OVCAR-8 ovarian) [%],growth (OVCAR-5 ovarian) [%],growth (OVCAR-4 ovarian) [%],growth (IGROV1 ovarian),growth (OVCAR-3 ovarian),growth (HS 578T breast),growth (NCI/ADR-RES ovarian),growth (CAKI-1 renal) [%],growth (SK-OV-3 ovarian) [%],growth (CCRF-CEM leukemia)
COc1cc2oc(-c3cccc(NC(=O)Nc4ccc5c(c4)OCO5)c3)cc(=O)c2c(OC)c1OC,71.7,86.2,49.5,17.8,56,47.1%,77.1,54.8,33.3%,-1.59% (active),44.3,118,69.1,62.5%,56%,59.4%,57.6%,,,
Nc1cc2c(cc1N)-c1cc(N)c(N)cc1C2,111,89.2,94.9,53.9,110,96%,,92.3,,95.9%,103,109,108,97.6%,109%,94.3%,111%,93.8,99.2,
CSc1ccccc1C#C/C=C\C#Cc1ccccc1N1CCCCC1=O,70.8,91.5,98.3,34.6,151,97.7%,107,104,,64.3%,103,96.7,102,-29.6% (active),97.6%,-20.4% (active),102%,,109,60%
Cc1sc(N=Nc2ccc(N(C)C)cc2)[n+]([O-])c1C,114,,96.7,82.4,104,104%,88.1,103,98.2%,106%,101,107,94.2,93.4%,96%,96.3%,,110,104,104%
CCC(c1ccc(OC)cc1)C(CC)c1ccc(OCC[N+](C)(C)C)cc1 (stereo unspecified),94,81.1,34.1,82.2,76.4,91%,93.2,51.8,53.9%,,51.4,91,63.4,,34.6%,63.6%,100%,,87.7,
O=C1NCC(c2cc3ccccc3[nH]c2=O)Nc2ccccc21 (stereo unspecified),100,106,99.7,76.8,87.8,99.7%,104,111,,106%,103,91.2,104,,111%,99.4%,111%,,89.9,
COc1cc(C2C=C(C)N=C3SC(C)=NN32)cc(OC)c1OC (stereo unspecified),107,,109,72,102,103%,81.8,92.8,96.3%,108%,104,95.9,104,101%,106%,114%,,103,92.5,91.8%
CCSc1nnc(Nc2ccc(C(C)C)cc2)s1,41.3,80.5,76.7,39.5,96.1,91.1%,111,66.3,69.4%,72.2%,109,87.1,84,-7.13% (active),106%,132%,87.6%,,104,70.6%
COc1ccc2c(c1)NC(=O)CN2c1nc(NC2CC2)nc2ccccc12,25.7,27.8,39.1,28.7,23.6,24.9%,,33.9,31.5%,,18.3,44,40.3,24.5%,-19.7% (active),26.6%,5.39% (active),32.9,23.9,
CCN(CC)CCC(=O)c1cccc2ccccc12,114,100,102,87.6,109,98.8%,101,102,53.4%,44.4%,104,98.3,119,101%,113%,101%,104%,,121,100%
O=C(Nc1cccc(C(F)(F)F)c1)Nc1ccc(OCc2nnc(-c3ccccc3)o2)c(F)c1,67.8,,52.8,26.9,60.2,6.63% (active),43.5,17,5.85% (active),2.02% (active),38.5,50.9,34.5,45.9%,15.6%,39.2%,,36.9,69.1,8.15% (active)
CC(C)(C)c1cc(-c2nc3ccc(N4CCN(CCO)CC4)cc3[nH]2)cc(C(C)(C)C)c1O,81.8,92.9,85.8,72.4,87.6,89.2%,86.1,32.9,-16% (active),1.15% (active),83.8,90.6,76.7,82.7%,72.7%,67%,93.2%,,84,29.5%
Cc1cnc(NC(=O)C(Cc2ccccc2)NC(=O)c2ccccc2)s1 (stereo unspecified),43.2,78.5,76.1,26.7,79.2,68%,92.6,40.8,41%,-15.7% (active),92.6,106,59.4,-19.6% (active),83.8%,85.8%,65.6%,,108,
CN(C)CCCNC(=O)C(c1ccccc1)c1ccccc1,95.6,106,96.8,84.1,88.2,93.5%,,85.3,105%,101%,102,111,118,117%,113%,110%,,,112,100%
NC(=O)NNC(=O)c1ccccc1,128,96.3,114,89.8,103,109%,,102,,103%,110,109,108,,111%,,103%,92.5,123,105%
O=C(O)Cc1ccc2c(c1)Cc1cccnc1O2,104,,100,94,92.5,111%,104,102,96.8%,105%,103,101,101,96.6%,108%,107%,,96.9,103,100%
CCCCCCc1nc2c(c(C)nn2-c2ccccc2)c2c1CCCCC2,116,,104,91.5,126,107%,104,106,97.7%,105%,107,114,115,109%,107%,106%,110%,94.8,95,101%
CCN1C(=O)N(CC)C2Nn3c(s/c(=C4\C(=O)N(C5CCCC5)c5ccccc54)c3=O)=NC21 (stereo unspecified),75.9,59.7,70.6,51.7,88.1,59.2%,,84.4,34.8%,54.1%,60.2,77.5,55.7,67.3%,40.8%,62%,10.9%,,,

# Reference: PubChem BioAssay (NCI)
